# Records with an inconclusive call do not appear. Activity calls are given as the source filed them. Calls come from the whole dose curve; as a rule, active = well fitted activation curve with a large enough effect; inconclusive = small, poorly fitted or top-dose-only effect; inactive = no such curve, though single readings can be large or run the other way.
# Assay: qHTS Assay for NPC1 Promoter Activators: Hit Validation Using Firefly Luciferase Read-Out for Rab9
# Conditions: Huh7 Rab9 promoter firefly luciferase reporter, 24 h; series mostly up to 46.1 µM; activation: at the top concentration
# From the text: Niemann Pick Type C (NPC) is a rare neurodegenerative lipidosis that is characterized by lipid storage in the endosomal/lysosomal system. Treatment modalities for this devastating disease are currently non-existent due to the severe obstacles associated with accessing the central nervous system with proteins or genes. The majority of mutations causing NPC disease are missense mutations that are distributed throughout the length of the NPC1 protein, with the most prevalent being the I1061T allele. Although NPC1 mutant proteins may be functional, they are typically trapped in the ER due to misfolding. […] We have developed and optimized a cell based renilla luciferase reporter assay in 1536 well format for the identification of up-regulators of the mutant Rab9 promoter. This assay presents data on the validation of hits from the primary screen, which used a firefly luciferase read-out. NIH Chemical Genomics Center [NCGC] NIH Molecular Libraries Probe Production centers Network [MLPCN] MLPCN Grant: MH089375 Assay Submitter (PI): Yiannis A. Ioannou
# Huh7 cells stably expressing NPC promoter-luciferase will be seeded at 1,500 cells/well in 5 uL in 1,536-well white opaque plates with 23 nL/well of compound in DMSO solution. The assay plates will be incubated at 37 deg C for 24 hours, after which 3 uL/well BriteLite plus luciferase detection reagent mixture (Perkin Elmer) will be added. Luminescence signal will be measured in a ViewLux plate reader (Perkin Elmer) after a 10 minute incubation at the room temperature.
Compound,activation,Potency
COc1ccc(-c2csc(N(CCCN(C)C)C(=O)c3ccccc3C)n2)cc1,-38% (inactive),
Cc1ccc(NC(=O)NC(=O)c2ccccc2)cc1F,,0.445 µM (active)
CC1CCCN(S(=O)(=O)c2ccc(C(=O)Nc3nnc(-c4ccncc4)o3)cc2)C1 (stereo not drawn),-34.8% (inactive),
N#CC/C(N)=N/NC(=O)CCCNc1ncc(C(F)(F)F)cc1Cl,,19.9 µM (active)
CCc1cc2c(N=Nc3c(O)[nH]c4ccccc34)ncnc2s1,21.6% (inactive),
Cc1ccc(NC(=O)COC(=O)C2C3CC4OC(=O)C2C4C3)cc1Cl (stereo not drawn),26.1% (inactive),
O=C(CSc1nccn1Cc1ccco1)Nc1ccccc1F,25.6% (inactive),
CC(C)CC(=O)N1CCN(c2ccc(NC(=O)c3ccco3)cc2)CC1,19.6% (inactive),
Cc1cccc(N2CCN(C(=S)c3ccccc3)CC2)c1,24.4% (inactive),
COc1ccc([N+](=O)[O-])cc1COc1ccc2c(-c3ccccc3)cc(=O)oc2c1,12.7% (inactive),
O=C(CSc1nnc(-c2ccccc2)o1)Nc1ccccc1F,,0.112 µM (active)
O=C(NC(=S)Nc1ccc(CN2CCCCC2)cc1)c1cc2ccccc2o1,16.3% (inactive),
CCOC(=O)c1ccc(NC(=O)Oc2cc(C)c(Cl)cc2C(C)C)cc1,12.2% (inactive),
